The text below walks through data of publication PMC4336329 (PLoS ONE, 2015).

In all, about 310,000 compounds went through this assay and about 14,000 (4.5%) showed an effect of 50% or more. The effect is printed as a negative number. The sample holds strong results, similar compounds and a random draw of the others, so the mix is not that of the screen.
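Note: peak tail current of the secondary pulse compared with the same well before compound.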

Chain of human ether-à-go-go-related gene (hERG) potassium channel (Q12809 whole entry, looked up): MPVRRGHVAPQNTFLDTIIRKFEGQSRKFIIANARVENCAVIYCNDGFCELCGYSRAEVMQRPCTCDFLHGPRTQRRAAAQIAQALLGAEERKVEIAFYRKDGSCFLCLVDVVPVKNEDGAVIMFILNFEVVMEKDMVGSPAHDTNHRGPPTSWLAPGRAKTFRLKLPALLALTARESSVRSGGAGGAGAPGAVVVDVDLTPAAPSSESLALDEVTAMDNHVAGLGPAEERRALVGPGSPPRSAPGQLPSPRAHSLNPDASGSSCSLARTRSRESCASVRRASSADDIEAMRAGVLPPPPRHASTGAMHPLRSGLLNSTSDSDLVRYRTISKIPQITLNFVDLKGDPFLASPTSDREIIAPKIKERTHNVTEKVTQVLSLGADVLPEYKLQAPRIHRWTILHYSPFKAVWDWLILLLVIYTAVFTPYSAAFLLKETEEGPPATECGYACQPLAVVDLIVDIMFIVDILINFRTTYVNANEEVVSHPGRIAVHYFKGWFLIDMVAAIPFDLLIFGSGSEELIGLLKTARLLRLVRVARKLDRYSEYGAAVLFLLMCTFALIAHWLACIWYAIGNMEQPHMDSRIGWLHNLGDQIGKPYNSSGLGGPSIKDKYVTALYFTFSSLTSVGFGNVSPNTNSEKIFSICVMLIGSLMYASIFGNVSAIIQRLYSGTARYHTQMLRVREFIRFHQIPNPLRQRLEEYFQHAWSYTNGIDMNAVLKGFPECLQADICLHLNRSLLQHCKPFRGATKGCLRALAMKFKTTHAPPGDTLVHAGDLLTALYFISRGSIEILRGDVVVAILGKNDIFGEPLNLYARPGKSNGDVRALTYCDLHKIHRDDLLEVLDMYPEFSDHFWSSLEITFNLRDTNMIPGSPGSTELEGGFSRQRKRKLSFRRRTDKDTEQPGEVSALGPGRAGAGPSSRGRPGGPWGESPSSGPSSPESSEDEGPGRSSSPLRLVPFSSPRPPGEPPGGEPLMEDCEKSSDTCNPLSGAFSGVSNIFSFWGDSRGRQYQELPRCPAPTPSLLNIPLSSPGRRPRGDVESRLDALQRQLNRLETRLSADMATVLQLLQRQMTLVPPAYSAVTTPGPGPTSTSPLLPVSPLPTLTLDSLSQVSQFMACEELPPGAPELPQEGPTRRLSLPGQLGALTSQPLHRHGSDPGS

This assay addresses human ether-à-go-go-related gene (hERG) potassium channel (human, UniProt Q12809). The experiment in a line: primary screen, population patch clamp on CHO cells stably expressing hERG; higher = less effect of the substance.
As for `Cc1ccc(-c2noc(CN3C(C)CCCC3C)n2)cc1` (stereo not drawn), the “hERG current change (%, negative = inhibition) at 10uM” value is 2.64%. The value for `Cc1ccc(NC(=O)CSc2nnc(-c3cccnc3)n2CCN2CCCCC2)cc1` was -69%; that for `N#Cc1c(Cl)nsc1NCCN1CCOCC1` was 15.4%; that for `CSc1ccc(CN2CCC(CO)(Cc3ccc(Cl)cc3)CC2)cc1` was -81.3%.

Regarding `COc1ccc(NC(=S)NCCSc2ccc(C)cc2)c(OC)c1`, the “hERG current change (%, negative = inhibition) at 10uM” value is 5.2%. The value for `Cl.O=C(NCCOC(=O)c1ccc(C(=O)OCCNC(=O)c2cccnc2)s1)c1cccnc1` was 7.73%; that for `Cc1ccc(-c2csc3ncnc(N4CCN(Cc5ccccc5)CC4)c23)cc1` was 18%.

For the compound `Cn1cncc1COC(=O)c1ccc(Cl)cc1`, the “hERG current change (%, negative = inhibition) at 10uM” value is 5.21%.

With `Nc1c2c(nc3ccccc13)CCN(Cc1ccccc1)C2`, the “hERG current change (%, negative = inhibition) at 10uM” value is on record as -56.1%. Turning to `Cc1ccc(-n2c(SCC(=O)Nc3cc(S(=O)(=O)N4CCOCC4)ccc3Cl)nc3ccccc3c2=O)cc1`, the “hERG current change (%, negative = inhibition) at 10uM” value is given as 2.71%.

With `N#Cc1ccc(C23CC4(C2)[C@H](CN(Cc2ccc(-c5ccccc5)cc2)[C@@H]4c2ccccc2)C3c2ccc(C(F)(F)F)cc2)cc1` (stereo partly drawn), the “hERG current change (%, negative = inhibition) at 10uM” value was 6.84%. The same measure for `O=C(c1cnc2sccn2c1=O)N1CCN(c2ccccc2Cl)CC1`: -2.33%; for `O=C(Nc1ccnn1C1CCN(CCCC2CCCC2)CC1)c1ccccc1Cl`: -86.4%. The same measure for `Cc1cccc2cc(CN(CCN3CCOCC3)C(=O)Nc3ccccc3F)c(=O)[nH]c12`: -20.6%; for `Cc1csc(SCC(=O)NCc2cccc(Cl)c2)n1`: -7.05%; for `CCN1CCC(N2CCN(c3ccc(F)cc3)CC2)CC1`: -5.34%. Regarding `CC(=O)N(CCC(c1ccccc1)c1ccco1)Cc1cccs1` (stereo not drawn), the “hERG current change (%, negative = inhibition) at 10uM” value is -52.9%. Turning to `CC1(C)OC(=O)C(=NNc2ccccc2[N+](=O)[O-])C(=O)O1`, the “hERG current change (%, negative = inhibition) at 10uM” value is on record as 24.3%. The value for `Cc1cc(=O)oc2cc(Oc3ccc([N+](=O)[O-])cc3[N+](=O)[O-])ccc12` was -64.4%; that for `O=C(c1ccc2c(c1)OCO2)C1CCCN(Cc2cccn2-c2cccnc2)C1` (stereo not drawn) was -58.3%; that for `Cn1c(=O)c2c(nc(SCC(=O)NCc3ccc4c(c3)OCO4)n2Cc2ccccc2)n(C)c1=O` was -46.9%. As to `CC(=O)C(Sc1nnnn1-c1ccc(O)cc1)c1ccccc1` (stereo not drawn), the “hERG current change (%, negative = inhibition) at 10uM” value is -14.3%.

On to `COC(=O)Cc1[nH]n(-c2nc3ccccc3s2)c(=O)c1C(C)=O`, for which the “hERG current change (%, negative = inhibition) at 10uM” value was 21.6%. As for `O=C(O)CCSc1nnc(COc2ccc([N+](=O)[O-])cc2)n1-c1ccccc1`, the “hERG current change (%, negative = inhibition) at 10uM” value stood at 22.8%. On to `CC1(C)CC2CC(C)(CN2C(=O)COC(=O)CNC(=O)c2ccc(Cl)c(Cl)c2)C1` (stereo not drawn), for which the “hERG current change (%, negative = inhibition) at 10uM” value was -20.9%. The same measure for `Cc1cc(C(=O)CCl)c(C)n1CCc1ccc(F)cc1`: 27.2%; for `Cn1cc2cccc([N+](=O)[O-])c2n1`: 2.69%. The same measure for `CC(C)Oc1cccc(C(=O)Nc2ccc(Br)cc2F)c1`: 7.79%; for `N#Cc1ccc(OCCN2CCc3ccccc3C2)cc1`: -45.2%. The same measure for `CCCc1cc(NCCCN(C)C)n2c(nc3ccccc32)c1C#N`: 0.382%; for `O=C(NCCCN1CCCC1=O)c1cccc(S(=O)(=O)Nc2ccc(F)cc2)c1`: -24.5%. On to `CCc1nc(SCC(=O)Nc2cccc3ccccc23)[nH]c(=O)c1C`, for which the “hERG current change (%, negative = inhibition) at 10uM” value is given as 8.16%.

`CCOC(=O)c1c(CN2CCCCC2)oc2ccc(O)cc12.Cl`: the “hERG current change (%, negative = inhibition) at 10uM” value is reported as -54.3%. The same measure for `CCCCN(C)C(=O)c1cc2c(Cl)nc3ccccc3c2s1`: -4.12%; for `O=C(CCn1c(=O)c2cccn2c2ccc(F)cc21)NCc1cccc(F)c1`: 23.4%. For the compound `O=C(CN1C(=O)S/C(=C\c2ccccc2)C1=O)NCCCn1ccnc1`, the “hERG current change (%, negative = inhibition) at 10uM” value was -23.4%. The same measure for `Clc1ccc(-c2nnc3sc(Cc4cccs4)nn23)c(Cl)c1`: -55.7%. For the compound `NC(=O)CC(NC(=O)c1ccccc1)c1ccc(NC2CCN(Cc3ccccc3)CC2)c([N+](=O)[O-])c1` (stereo not drawn), the “hERG current change (%, negative = inhibition) at 10uM” value is recorded as 1.08%. The same measure for `Cc1ccc(-n2cc(CNCCCn3ccnc3C)c(-c3ccc(F)cc3)n2)cc1`: -71.7%. For the compound `Cc1ccc(NC(=O)c2nc[nH]c2C(=O)NCCCCCNC(=O)OC(C)(C)C)cc1`, the “hERG current change (%, negative = inhibition) at 10uM” value was found to be -15.2%. `Clc1ccccc1OCCN1CCCCC1`: the “hERG current change (%, negative = inhibition) at 10uM” value is given as -16.2%. Turning to `C/C(CC(=O)Nc1ccc2c(c1)OCCO2)=N\NC(=O)Cc1ccccc1`, the “hERG current change (%, negative = inhibition) at 10uM” value is recorded as -9.4%. The same measure for `CC(Oc1ccc(Br)cc1)C(=O)N(C)CC(=O)Nc1ccc(N2CCOCC2)cc1` (stereo not drawn): 2.99%. With `CSc1cccc(NC(=O)CCCOc2ccc(Cl)cc2C)c1`, the “hERG current change (%, negative = inhibition) at 10uM” value is on record as -2.48%. On to `CCOc1ccccc1NC(=O)NCc1ccccc1`, for which the “hERG current change (%, negative = inhibition) at 10uM” value is listed as 0.101%.

In the case of `COc1ccc(C(=O)CCC(=O)N2CCN(c3ccc([N+](=O)[O-])cc3)CC2)cc1`, the “hERG current change (%, negative = inhibition) at 10uM” value is on record as -63.8%. The value for `O=C(/C=C/c1ccccc1)NC(=S)Nc1ccc(CN2CCOCC2)cc1` was -18.9%; that for `CSc1ccccc1C(=O)NCC1CCCO1` (stereo not drawn) was -11.8%. In the case of `COc1cccc(OCCCCN2CCCCC2)c1`, the “hERG current change (%, negative = inhibition) at 10uM” value was -8.36%. With `Cc1ccc2ccc(C(Nc3ccccn3)c3ccccc3)c(O)c2n1` (stereo not drawn), the “hERG current change (%, negative = inhibition) at 10uM” value stood at -3.72%. The value for `Cc1cccc2cc(CN(CC3CCCO3)C(=O)NC3CCCCC3)c(=O)[nH]c12` (stereo not drawn) was -9.99%; that for `O=[N+]([O-])c1ccc(C(O)CNC(=S)Nc2ccccc2)cc1` (stereo not drawn) was -11.6%. The same measure for `O=C(O)CC1S/C(=N\N=C2CCCCCC2)N(c2ccccc2)C1=O` (stereo not drawn): 9.08%; for `CCc1ccc(S(=O)(=O)NCCc2cn3cccc(C)c3n2)s1`: -16.2%. Turning to `Cc1cnc(C(=O)OCC(=O)N(C)CC(=O)Nc2ccccc2Cl)cn1`, the “hERG current change (%, negative = inhibition) at 10uM” value is -2.14%. In the case of `CCc1ccc(C2=NN(CCC(=O)N3CCC4(CC3)OCCO4)C(=O)CC2)cc1`, the “hERG current change (%, negative = inhibition) at 10uM” value is on record as -10.3%. With `CC(C)(O)C#Cc1ccc(CN2CCN(CCc3ccccc3)C(CCO)C2)s1` (stereo not drawn), the “hERG current change (%, negative = inhibition) at 10uM” value worked out at -30.7%. For the compound `CS(=O)(=O)Nn1cnc2ccccc2c1=O`, the “hERG current change (%, negative = inhibition) at 10uM” value came to 10.7%.

On to `CCC(=O)c1ccccc1OCCCN1C(=O)NC(C)(C)C1=O`, for which the “hERG current change (%, negative = inhibition) at 10uM” value was 0.00578%. The value for `O=C(C1=C[C@H](c2coc3ccccc3c2=O)C[C@H](OCCCCO)O1)N1CCN(Cc2ccc3c(c2)OCO3)CC1` was -64.4%; that for `Cc1ccc(S(=O)(=O)NCCOc2cc(C)ccc2C)cc1` was -6.41%.

For the compound `CC(C)CCOP(=O)(c1ccc(N(C)C)cc1)C(O)c1ccc(C(C)C)cc1` (stereo not drawn), the “hERG current change (%, negative = inhibition) at 10uM” value came out at 11.7%. For `O=C(CCn1c(=O)[nH]c2ccsc2c1=O)Nc1ccc(F)c(F)c1`, the “hERG current change (%, negative = inhibition) at 10uM” value was 21%. On to `Cc1ccc(Cn2ccc(NC(=O)c3cc(-c4ccc(Br)cc4)on3)n2)cc1`, for which the “hERG current change (%, negative = inhibition) at 10uM” value is listed as 22.6%.

Take `CCOC(=O)C1=C(C)N=C2SC(C)C(=O)N2C1c1cccc(F)c1` (stereo not drawn): the “hERG current change (%, negative = inhibition) at 10uM” value is listed as -3.16%. Consider `CCN1CCN(CCOc2ccccc2OCc2ccccc2)CC1.O=C(O)C(=O)O`, for which the “hERG current change (%, negative = inhibition) at 10uM” value is given as -73.2%. The value for `CCS(=O)(=O)N1CCN(Cc2c[nH]c3ccccc23)CC1.O=C(O)C(=O)O` was 5.44%; that for `COc1ccc(OC)c(C2CC(=O)N3CN(c4ccccc4)CSC3=C2C#N)c1` (stereo not drawn) was 9.38%; that for `Nc1nnnn1/N=C\c1ccc(Cl)c([N+](=O)[O-])c1` was 3.26%. The value for `CCOC(=O)c1oc2cccc(O)c2c1CN1CCOCC1.Cl` was -17.1%; that for `COc1ccc(CCN2C(=O)C3C4CC(C5C(C(N)=O)=NOC45)C3C2=O)cc1OC` (stereo not drawn) was -2.12%; that for `NC(=O)c1ccccc1OCC(=O)N1CCCc2ccccc21` was 14.5%. With `COc1ccc(C[C@H]2CN3C(=NC[C@H]3Cc3ccccc3)N2CCNC(=O)CCC2CCCCC2)cc1`, the “hERG current change (%, negative = inhibition) at 10uM” value is recorded as -71.9%. In the case of `CCN1CCN(c2oc(/C=C/c3ccccc3)nc2C#N)CC1`, the “hERG current change (%, negative = inhibition) at 10uM” value was -63.1%. As for `O=C(Cn1ccc([N+](=O)[O-])n1)Nc1nc2ccccc2s1`, the “hERG current change (%, negative = inhibition) at 10uM” value is listed as -45.8%. The same measure for `Cc1cc(NC(=O)CSc2nnc3c(C)cc4cc(C)c(C)cc4n23)no1`: 20%; for `O=S(=O)(NCC(c1ccco1)N1CCN(c2ccccc2F)CC1)c1ccc(F)cc1` (stereo not drawn): -11.2%. The same measure for `O=C(NC1=NCCS1)C1CCN(S(=O)(=O)c2ccccc2C(F)(F)F)CC1`: 6.92%. With `Cc1csc(NC(=O)c2ccc3c(=O)n4c(nc3c2)CCCCC4)n1`, the “hERG current change (%, negative = inhibition) at 10uM” value is given as -80.3%.

Turning to `CCO[C@H]1OC(C(=O)N2CCN(Cc3ccc4c(c3)OCO4)CC2)=C[C@@H](C2CCCCC2)[C@@H]1CCCO`, the “hERG current change (%, negative = inhibition) at 10uM” value is -55.5%. The same measure for `CC(NS(C)(=O)=O)C(c1cccs1)N1CCN(c2ccc(F)cc2)CC1` (stereo not drawn): -11.4%; for `Cc1sc2ncnc(N3CCC(C(=O)Nc4ccc(Cl)c(Cl)c4)CC3)c2c1C`: -7.26%. The same measure for `COc1ccc(C(CC(=O)O)NC(=O)COc2ccc(C)cc2)cc1OC` (stereo not drawn): 15.2%; for `CCC[N+](C)(C)C(C)C(OC(C)=O)c1ccccc1.[I-]` (stereo not drawn): 15.5%.
